Data from PubChem BioAssay (NCATS).
Inconclusive results are not listed. Unless noted, calls follow the shape of the dose curve; as a rule, active = well fitted curve in either direction with a large enough effect (not every such curve was filed as active); inconclusive = small, poorly fitted or top-dose-only effect, or another doubt; inactive = flat fitted curve, though single readings scatter.

Assays:
[1] = AP1 Signaling Pathway (AID 357); details: ME-180 AP-1-bla reporter, EGF-induced, beta-lactamase ratio, 5 h; at 17.2 µM (top of the series) unless noted;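 also: ME-180 reporter cells stimulated with EGF at its EC50 level; % is scaled to controls: 0 for no effect and ±100 for the full control effect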
Method in brief: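 A ratiometric CCF4 readout (405 nm excitation; 460 and 530 nm emission) quantified AP-1-driven beta-lactamase in ME-180 cells after 5 h with compound and EC50 EGF; AC50 values were derived for activators and inhibitors.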

[2] = NFAT Signaling Pathway (AID 444); details: Jurkat NFAT-bla M1, carbachol, beta-lactamase ratio, 5 h; at 17.2 µM (top of the series) unless noted;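 also: carbachol stimulus at about its EC50 of 1 µM final; % is scaled to controls: 0 for no effect and ±100 for the full control effect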
Method in brief: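 Jurkat cells with NFAT-driven β-lactamase reporter and co-expressed M1 receptor, stimulated with carbachol (final 1 uM, ~EC50), compound titration, 5 h at 37 °C. CCF4 loaded 1 h at RT; 460/530 nm ratio gave %activity and AC50.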

[3] = target: Glucocorticoid receptor (Homo sapiens) (UniProt P04150); assay: GR-GFP Redistribution (AID 450;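 active = compounds whose dose series gives a full or clear partial fitted curve of increased nuclear translocation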; also: potency is read from the fitted curve at half-maximal effect)
[4] = Stat Signaling Pathway (AID 446); details: ME-180 SIE beta-lactamase reporter, IL-6 stimulated, 5 h; at 17.2 µM (top of the series) unless noted;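 also: ME-180 cervical cancer cells given 40 pM IL-6 alongside compound; SIE-controlled beta-lactamase reporter measured as 460/530 nm FRET emission ratio; % is scaled to controls: 0 for no effect and ±100 for the full control effect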
Method in brief: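 ME-180 cells carrying a SIE-driven beta-lactamase reporter are stimulated with 40 pM IL-6 for 5 h at 37C in the presence of compound. The 460/530 nm FRET substrate ratio is read after 2.5 h at RT. Data are normalised to 300 pM IL-6 and to 125 nM JAK inhibitor controls.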

[5] = qHTS Assay for Identification of Small Molecule Agonists for Hypoxia Response Element Signaling Pathway (AID 914; active = well fitted activation curve with a large enough effect in the signal ratio, with a control signal flat, not every such curve was filed as active; the % refers to the signal ratio; also: % of control where 0% means no effect); details: ME-180 (cervical carcinoma) HRE-bla reporter, beta-lactamase ratio, CoCl2, 17 h; activation: hits give high values
Method in brief: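 In Opti-MEM containing 0.5% dialyzed FBS and 10 mM HEPES, ME-180 HRE-bla cells received a compound titration and EC50 CoCl2. They were incubated 17 hours, then CCF4-loaded 2.5 hours at room temperature before ratio reading.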

Sequence of Glucocorticoid receptor (Homo sapiens) (P04150 whole entry, looked up): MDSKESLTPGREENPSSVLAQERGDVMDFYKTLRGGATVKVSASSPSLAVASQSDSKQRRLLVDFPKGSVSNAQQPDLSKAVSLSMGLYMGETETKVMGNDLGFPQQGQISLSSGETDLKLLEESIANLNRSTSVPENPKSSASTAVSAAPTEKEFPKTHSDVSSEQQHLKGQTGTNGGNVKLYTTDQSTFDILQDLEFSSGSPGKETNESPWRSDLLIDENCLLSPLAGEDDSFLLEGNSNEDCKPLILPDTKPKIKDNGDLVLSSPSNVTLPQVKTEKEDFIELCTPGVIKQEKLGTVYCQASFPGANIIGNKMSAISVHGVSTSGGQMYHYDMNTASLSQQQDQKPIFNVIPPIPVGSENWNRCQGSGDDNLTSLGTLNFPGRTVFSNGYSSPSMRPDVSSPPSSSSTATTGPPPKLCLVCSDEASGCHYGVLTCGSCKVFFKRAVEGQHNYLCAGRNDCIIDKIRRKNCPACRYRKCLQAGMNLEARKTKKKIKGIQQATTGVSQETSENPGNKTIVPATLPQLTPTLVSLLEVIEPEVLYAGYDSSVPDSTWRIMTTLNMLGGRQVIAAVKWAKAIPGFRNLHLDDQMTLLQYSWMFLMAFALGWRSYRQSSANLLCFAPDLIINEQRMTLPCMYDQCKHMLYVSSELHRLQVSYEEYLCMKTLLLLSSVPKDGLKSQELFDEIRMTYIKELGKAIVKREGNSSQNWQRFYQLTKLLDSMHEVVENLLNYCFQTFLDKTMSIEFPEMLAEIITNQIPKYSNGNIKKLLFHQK

N#Cc1c2c(c(-c3ccccc3)[nH]c1=O)CCCC2
inactive: activity change, negative = inhibition [1] 5.23% | activity change, negative = inhibition [2] 10.7% | Potency [3] > 20.6 µM

CCCCOC(=O)CSc1nc(N)c(C#N)c(-c2ccc(OC)cc2)c1C#N
inactive: activity change, negative = inhibition [1] -13.6% | activity change, negative = inhibition [2] -0.768% | Potency [3] > 20.6 µM

CCc1ccc(NC(=O)CSC2=C(C#N)C(c3ccc4c(c3)OCO4)CC(=O)N2)cc1 (stereo unspecified)
inactive: activity change, negative = inhibition [1] -19.8% | activity change, negative = inhibition [2] -5.09% | Potency [3] > 20.6 µM

CCOC(=O)CSc1nc(N)c(C#N)c(-c2ccc(OC)cc2)c1C#N
inactive: activity change, negative = inhibition [1] -27.1% | activity change, negative = inhibition [2] 2.57% | Potency [3] > 20.6 µM

COc1ccc(C(=O)Cn2c(Br)nc3c2c(=O)n(C)c(=O)n3C)cc1OC
inactive: activity change, negative = inhibition [1] 7.09% | activity change, negative = inhibition [2] 25.7% | activity, negative = inhibition [4] 0.59% | Potency [3] > 20.6 µM | activation [5] 8.03%

CCOc1ccc(Cn2c(O)cc(=O)[nH]c2=O)cc1
inactive: activity change, negative = inhibition [1] 11.9% | activity change, negative = inhibition [2] 2.3% | activity, negative = inhibition [4] 5.06% | Potency [3] > 20.6 µM | activation [5] 5.51%

Cc1ccc(Oc2nc3c(c(=O)n(Cc4ccccc4F)c(=O)n3C)n2C)cc1
inactive: activity change, negative = inhibition [1] -27.5% | activity change, negative = inhibition [2] 11.5% | Potency [3] > 20.6 µM

CCC(=O)Nc1nc(C)c(Oc2ccccc2)c(=O)[nH]1
inactive: activity change, negative = inhibition [1] 6.64% | activity change, negative = inhibition [2] 9.01% | Potency [3] > 20.6 µM

O=C(Cc1ccccc1)Nc1cccc(-c2nnc(-c3ccco3)o2)c1
inactive: activity change, negative = inhibition [1] -23.3% | activity change, negative = inhibition [2] 11.7% | Potency [3] > 20.6 µM

O=C(NCCN1CCCCC1)c1ccc(=O)oc1
inactive: activity change, negative = inhibition [1] 13.4% | activity change, negative = inhibition [2] 6.11% | Potency [3] > 20.6 µM

CCn1cc(C(=O)NCc2ccccn2)c(=O)c2cc(F)c(N3CCN(C)CC3)cc21
inactive: activity change, negative = inhibition [1] -1.53% | activity change, negative = inhibition [2] -29.8% | Potency [3] > 20.6 µM

CC(C)CC(NC(=O)OC(C)(C)C)C(=O)NCc1ccccc1 (stereo unspecified)
inactive: activity change, negative = inhibition [1] -7.56% | activity change, negative = inhibition [2] -25.8% | Potency [3] > 20.6 µM

CCOC(=O)C1=C(N)n2c(s/c(=C\c3cccnc3)c2=O)=C(C(=O)OC)C1c1cccnc1 (stereo unspecified)
inactive: activity change, negative = inhibition [1] -8.91% | activity change, negative = inhibition [2] 23.6% | Potency [3] > 20.6 µM

CCN(CC)CCCN1C(=O)C(=O)/C(=C(/O)c2ccc3c(c2)CC(C)O3)C1c1ccncc1 (stereo unspecified)
inactive: activity change, negative = inhibition [1] 0.667% | activity change, negative = inhibition [2] 13.1% | Potency [3] > 20.6 µM

CN1C(=O)C2(N=c3ccccc3=N2)c2ccccc21
inactive: activity change, negative = inhibition [1] 15.2% | activity change, negative = inhibition [2] 25.6% | Potency [3] > 20.6 µM

Cc1ccnc(N2CCN(c3c4c(c(C#N)c5nc6ccccc6n35)CCC4)CC2)c1
inactive: activity change, negative = inhibition [1] -8.81% | activity change, negative = inhibition [2] -1.93% | Potency [3] > 20.6 µM

Cc1cc(=O)oc(C)c1C(=O)NCCN1CCOCC1
inactive: activity change, negative = inhibition [1] 11.5% | activity change, negative = inhibition [2] 7.8% | Potency [3] > 20.6 µM

COc1ccccc1C1/C(=C(/O)c2ccc(OC(C)C)cc2)C(=O)C(=O)N1c1cc(C)on1 (stereo unspecified)
inactive: activity change, negative = inhibition [1] -28.1% | activity change, negative = inhibition [2] 27.8% | Potency [3] > 20.6 µM

CCOC(=O)c1[nH]c2cc3c(cc2c1NC(=O)CN1CCc2ccccc2C1)OCO3
inactive: activity change, negative = inhibition [1] -23.5% | activity change, negative = inhibition [2] -10.9% | Potency [3] > 20.6 µM
